This note sets out measurements from article PMC9911399, “Two distinct binding modes provide the RNA-binding protein RbFox with extraordinary sequence specificity”.

The chains are these.
T1: RBFOX1 RRM (Homo sapiens, UniProt Q9NWB1 109-208)
T1 sequence: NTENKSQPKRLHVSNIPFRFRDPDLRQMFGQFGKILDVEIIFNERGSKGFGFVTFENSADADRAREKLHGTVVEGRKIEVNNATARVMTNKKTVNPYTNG

B1: AAACACU (DNA:RNA)
RNA: GGGAGACCGGAAUUCAGAUUGUCCAAACACUUUAAAUCCCGUCGUAGCCACCA
DNA 1: CAATCTGAATTCCGGTCTCCC
DNA 2: TGGTGGCTACGACGGGATT
B2: GCGCAGU (DNA:RNA)
RNA: B1 RNA with A25G, A26C, A27G, C30G
DNA 1: CAATCTGAATTCCGGTCTCCC
DNA 2: TGGTGGCTACGACGGGATT
B3: GUUGUGG (DNA:RNA)
RNA: GGGAGACCGGAAUUCAGAUUGUCCGUUGUGGUUAAAUCCCGUCGUAGCCACCA
DNA 1: CAATCTGAATTCCGGTCTCCC
DNA 2: TGGTGGCTACGACGGGATT
B4: UGGAACG (DNA:RNA)
RNA: B1 RNA with A25U, A26G, A27G, C28A, U31G
DNA 1: CAATCTGAATTCCGGTCTCCC
DNA 2: TGGTGGCTACGACGGGATT
B5: GGGAACG (DNA:RNA)
RNA: B1 RNA with A25G, A26G, A27G, C28A, U31G
DNA 1: CAATCTGAATTCCGGTCTCCC
DNA 2: TGGTGGCTACGACGGGATT
B6: GAGAACG (DNA:RNA)
RNA: B1 RNA with A25G, A27G, C28A, U31G
DNA 1: CAATCTGAATTCCGGTCTCCC
DNA 2: TGGTGGCTACGACGGGATT
B7: UGGACCG (DNA:RNA)
RNA: B1 RNA with A25U, A26G, A27G, C28A, A29C, U31G
DNA 1: CAATCTGAATTCCGGTCTCCC
DNA 2: TGGTGGCTACGACGGGATT
B8: CCGAACG (DNA:RNA)
RNA: B1 RNA with A25C, A26C, A27G, C28A, U31G
DNA 1: CAATCTGAATTCCGGTCTCCC
DNA 2: TGGTGGCTACGACGGGATT
B9: CGGAACG (DNA:RNA)
RNA: B1 RNA with A25C, A26G, A27G, C28A, U31G
DNA 1: CAATCTGAATTCCGGTCTCCC
DNA 2: TGGTGGCTACGACGGGATT
B10: GGAACGU (DNA:RNA)
RNA: B1 RNA with A25G, A26G, C28A, A29C, C30G
DNA 1: CAATCTGAATTCCGGTCTCCC
DNA 2: TGGTGGCTACGACGGGATT
B11: GUUAACG (DNA:RNA)
RNA: B3 RNA with G28A, U29A, G30C
DNA 1: CAATCTGAATTCCGGTCTCCC
DNA 2: TGGTGGCTACGACGGGATT
B12: GUGAACG (DNA:RNA)
RNA: B3 RNA with U27G, G28A, U29A, G30C
DNA 1: CAATCTGAATTCCGGTCTCCC
DNA 2: TGGTGGCTACGACGGGATT

Substitutions are numbered along the chain they refer to; changes in the protein carry UniProt numbers. Whole data set: some 16,000 sequences, median “ka relative to ugcaugu” near 0.0091, cut for the highest 2% near 0.032. The list comes from a sample in which the highest values are over-represented; it also holds similar and randomly drawn sequences.

The target of the experiment is T1, RBFOX1 RRM. Nature of the experiment: EMSA; HiTS-Eq, 1 nM pool, 10 min; buffer printed only for the single-RNA assays: 10 mM Tris pH 7.5, 150 mM NaCl, 3.4 mM EDTA, 0.001% NP-40, 30 C. Conditions: tags: His6 N-terminal (pET28a); label: 5' 32P. In a few lines: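 Purified RbFox RRM, wild type or mutant, was incubated for 10 min in 50 µL with 1 nM of a 5′-radiolabelled RNA pool carrying 7 randomized nucleotides, whose flanks were annealed to DNA oligonucleotides, over a series of increasing protein concentrations. Unbound RNA was resolved on 8% native PAGE, cut out, reverse-transcribed, barcoded by PCR and sequenced on an Illumina HiSeq 2500. Relative association constants were derived from changes in read counts for each RNA species versus the control reaction and normalised to the cognate motif.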
Background: Mobility shift assays separate free from complexed probe on a gel.
As to B1, the binding signal was 0.00096 KA relative to UGCAUGU.

For B2, the binding signal was 0.0136 KA relative to UGCAUGU.

Take B3: the binding signal is 0.0184 KA relative to UGCAUGU.

As to B4, the binding signal was 0.0367 KA relative to UGCAUGU.

With B5, the binding signal is 0.0367 KA relative to UGCAUGU.

Consider B6, for which the binding signal is 0.0165 KA relative to UGCAUGU.

For the molecule B7, the binding signal was 0.0269 KA relative to UGCAUGU.

With B8, the binding signal was 0.0118 KA relative to UGCAUGU.

Take B9: the binding signal was 0.0344 KA relative to UGCAUGU.

As to B10, the binding signal is 0.0248 KA relative to UGCAUGU.

For B11, the binding signal was 0.0101 KA relative to UGCAUGU.

On to B12, for which the binding signal is 0.0163 KA relative to UGCAUGU.
